An excerpt weighted towards active compounds, which were near 21% of everything screened.
NS1 function inh: inhibitors of influenza NS1 protein function. Potency, µM (series often up to 46.1 µM), without a hit: at the top dose activity, positive = more growth. 270,000 compounds, 0.4% hits; calls by dose curve; note: potency is the fitted concentration of half-maximal effect; actives are rising curves; nearly all actives have a fitted effect of over 50% in size
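OD600 was taken as the measure of yeast growth restored by compound in an NS1-expressing S. cerevisiae strain. Cells had been washed out of glucose medium and diluted 1:100 into galactose -URA medium, pH 6.0.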
Giardia FBPA inh-1: blocks Giardia fructose-bisphosphate aldolase activity; A8B2U2; purified Giardia FBPA; Potency, µM (titrated, usually from 59.6 µM), inactives show at the top dose activity, negative = inhibition, usual class: inhibitors; 290,000 compounds, 0.71% hits; AID 2451; note: potency is the fitted concentration of half-maximal effect; % is set by controls: 0 for no effect and ±100 for the full control effect; nearly all actives have a fitted effect of over 55% in size
Target sequence (A8B2U2 whole entry, looked up): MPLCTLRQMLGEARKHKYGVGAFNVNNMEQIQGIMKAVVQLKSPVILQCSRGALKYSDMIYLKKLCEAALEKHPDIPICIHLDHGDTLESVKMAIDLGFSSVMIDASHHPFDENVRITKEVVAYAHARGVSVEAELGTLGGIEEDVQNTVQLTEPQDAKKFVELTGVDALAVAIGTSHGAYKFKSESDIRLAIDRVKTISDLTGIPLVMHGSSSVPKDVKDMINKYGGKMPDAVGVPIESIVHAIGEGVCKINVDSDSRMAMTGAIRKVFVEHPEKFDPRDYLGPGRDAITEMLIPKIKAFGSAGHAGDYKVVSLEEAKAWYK
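40 nM FBPA preincubated 10 min at RT with compound (up to 57.5 uM final), then substrate plus GAPDH/TPI/NAD/arsenate coupling and diaphorase/resazurin added. Fluorescence read after 20 min at RT, 525/598 nm.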
CHX counter: counter-screen hit for Shiga toxin inhibitors, cycloheximide | cell reporter, cycloheximide protein synthesis inhibition counterscreen | max response, % | 300,000 compounds, 12% hits; in the data active = max response mostly above about 13%, no sharp cut-off; inactive = mostly below about 14%; note: read at 38.3 µM for the half of the compounds with a filed dose; 0% is about no effect
Shiga toxin inh: Shiga toxin inhibition. Vero cells, Shiga toxin protein synthesis inhibition reporter. inhibition, % at 38.7 µM. 290,000 compounds, 9.2% hits. AID 2315; in the data active = inhibition mostly above about 28%, no sharp cut-off; inactive = mostly below about 43%; note: 0% is about no effect
Pf growth 96h: P. falciparum growth inhibition at 96 hours | 320,000 compounds, 6.9% hits | P. falciparum luciferase reporter growth, 96 h | Potency, µM (series often up to 28.7 µM), without a hit: at the top dose activity change, negative = inhibition, usual class: inhibitors; note: potency is the fitted concentration of half-maximal effect; % is set by controls: 0 for no effect and ±100 for the full control effect
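Luminescence readout: decreased luciferase signal marks inhibited growth of reporter-expressing P. falciparum in infected red cells (2% hematocrit, 0.05% parasitemia final), exposed to compound two generations (96 h, 37 C, 5% CO2).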
Pf growth 48h: inhibits P. falciparum growth in the first generation, 48 h. 310,000 compounds, 5.9% hits. P. falciparum luciferase growth in erythrocytes, 48 h. Potency, µM (doses to about 28.7 µM), inactives show at the highest dose activity change, negative = inhibition, hits mostly inhibitors. AID 504832; note: potency is the fitted concentration of half-maximal effect; % is set by controls: 0 for no effect and ±100 for the full control effect
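Compounds are pin-transferred into medium, infected erythrocytes (2% hematocrit, 0.1% parasitemia final) are added, and plates sit one parasite generation at 37 C in 5% CO2. Detection reagent is then added and luminescence measured.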
Giardia growth: blocks growth of Giardia lamblia trophozoites; shares compounds with Giardia FBPA inh-1; Giardia lamblia trophozoite growth inhibition; Potency, µM (series often up to 57.5 µM), without a hit: at the top dose activity change, negative = inhibition, usual class: inhibitors; 1,500 compounds, 5% hits;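 note: potency is the fitted concentration of half-maximal effect; trophozoites exposed to compound for 48 h at 37 °C; % is set by controls: 0 for no effect and ±100 for the full control effect; nearly all actives have a fitted effect of over 70% in size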
Mammal cell tox: toxic to mammalian cells in Giardia aldolase counter-screen. shares compounds with Giardia FBPA inh-1. mammalian cell viability counter-screen, qHTS. Potency, µM (highest dose often 57.5 µM), without a hit: at the top dose viability change, negative = toxicity, hits mostly inhibitors. 1,500 compounds, 4% hits;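 note: Chinese hamster ovary cells used as mammalian cytotoxicity surrogate; viability measured as cellular ATP by luminescence; potency is the fitted concentration of half-maximal effect; compound exposure lasted 48 h before reading; % is set by controls: 0 for no effect and ±100 for the full control effect; nearly all actives have a fitted effect of over 60% in size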
Giardia FBPA inh-2: confirmation of Giardia fructose-bisphosphate aldolase inhibitors; shares compounds with Giardia FBPA inh-1; Potency, µM (highest dose often 57.5 µM), for the others: at the highest dose activity change, negative = inhibition, actives largely listed as inhibitors; 1,500 compounds, 5% hits; purified Giardia aldolase enzyme activity, qHTS; note: potency is the fitted concentration of half-maximal effect; % is set by controls: 0 for no effect and ±100 for the full control effect; nearly all actives have a fitted effect of over 45% in size
Rabbit aldolase: blocks rabbit muscle aldolase in Giardia aldolase selectivity test; Potency, µM (doses to about 57.5 µM), for inactives: at the top dose activity, negative = inhibition, most hits filed as inhibitors; AID 2794; 1,500 compounds, 4% hits; shares compounds with Giardia FBPA inh-1; Rabbit muscle FBPA enzyme inhibition, selectivity counter-screen; note: potency is the fitted concentration of half-maximal effect; % is set by controls: 0 for no effect and ±100 for the full control effect; nearly all actives have a fitted effect of over 60% in size
Target sequence (P00883 whole entry, looked up): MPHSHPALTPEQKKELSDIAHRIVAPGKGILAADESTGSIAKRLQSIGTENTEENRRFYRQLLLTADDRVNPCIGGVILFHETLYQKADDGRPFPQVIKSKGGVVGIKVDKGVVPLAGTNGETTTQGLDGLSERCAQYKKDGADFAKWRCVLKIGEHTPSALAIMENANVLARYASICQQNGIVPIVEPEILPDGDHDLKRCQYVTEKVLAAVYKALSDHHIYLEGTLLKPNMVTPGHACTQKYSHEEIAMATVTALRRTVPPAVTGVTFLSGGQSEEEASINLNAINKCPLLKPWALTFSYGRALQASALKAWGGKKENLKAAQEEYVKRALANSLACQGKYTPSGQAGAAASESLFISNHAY
GAPDH counter: counter-screen for Giardia aldolase inhibitors: GAPDH coupling enzyme | Potency, µM (highest dose often 57.5 µM), without a hit: at the top dose activity change, negative = inhibition, most hits filed as inhibitors | shares compounds with Giardia FBPA inh-1 | GAPDH coupling enzyme counterscreen, biochemical, qHTS | 1,500 compounds, 6% hits; note: potency is the fitted concentration of half-maximal effect; % is set by controls: 0 for no effect and ±100 for the full control effect; nearly all actives have a fitted effect of over 55% in size
* marks the source's active call; other numbers are inactive results; ? = inconclusive; . = no result shown; [ ] = remark or other dose. Unless noted, calls come from the whole dose curve; as a rule, active = well fitted curve in the direction sought with a large enough effect; inconclusive = small, poorly fitted or top-dose-only effect, or another doubt; inactive = no such curve, though single readings can be large; an effect the other way counts as inactive or inconclusive.

SMILES	NS1 function inh	Giardia FBPA inh-1	CHX counter	Shiga toxin inh	Pf growth 96h	Pf growth 48h	Giardia growth	Mammal cell tox	Giardia FBPA inh-2	Rabbit aldolase	GAPDH counter
Cc1ccc(C)c(N2CCN(CCN3CCCCC3)CC2)c1	1.8%	15.8µM*	-4.5	2.2	5.4%	0.1%[0.00184 µM]	?	-0.9%	3.7%	6.2%	-14.2%
O=C(O)c1cccc(SSc2cccc(C(=O)O)c2)c1	-5.9%	.	.	.	.	.	.	.	.	.	.
CN(C)S(=O)(=O)c1cccc(NC(=O)COc2cccc(C#N)c2)c1	0.0%	0.2%	11.6	2.5	7.8%	21.9%	.	.	.	.	.
COC(=O)c1cc(C)nc2c1C(=O)C(=O)C=C2N1CCOCC1	4.4%	0.251µM*	-6.0	-24.9	-1.8%	13.1µM*	25.1µM*	20µM*	1.26µM*	1.41µM*	1.41µM*
COc1ccc(-c2cc(-c3ccco3)[nH]c(=O)c2C#N)cc1	?	19.9µM*	8.0	10.8	-7.0%	3.8%	-28.7%	-7.3%	-11.8%	-1.2%	-0.6%
CCOP(=O)(OCC)C(NC(=O)NS(=O)(=O)c1ccc(C)cc1)c1ccccc1 (stereo unspecified)	6.8%	-4.6%	1.1	-7.3	21.0%	23.9%	.	.	.	.	.
NS(=O)(=O)c1ccc(NC(=O)Nc2cccc3ccccc23)cc1	-6.2%	.	11.7	-30.2	12.3%	15.4%	.	.	.	.	.
COc1cc(C2NC(=O)C(C#N)=C(Nc3cccc(C)c3)S2)ccc1O (stereo unspecified)	-3.6%	14.1µM*	-1.9	12.0	-0.7%	?	6.6%[10.4 µM]	2.4%	-24.3%	3.7%	13.4%
COc1ccc(C(=O)C2CCCN(C(=O)c3ccoc3C)C2)cc1F (stereo unspecified)	6.5%	-1.7%	0.9	-14.4	?	?	.	.	.	.	.
N#Cc1ccccc1OC[C@H](O)CNCCNC(=O)Nc1ccccc1	.	-1.1%	.	.	.	.	.	.	.	.	.
Cn1cccc1Cc1nnc(SCC(=O)Nc2ccc(Cl)cc2)n1-c1ccc(F)cc1	-80.4%	-3.6%	-2.8	-15.3	-17.6%	?	.	.	.	.	.
Cc1ccc(OCCOC(=O)CN2C(=O)NC3(CCCC3)C2=O)cc1	.	.	.	.	89.0%	0.0%	.	.	.	.	.
Cc1ccccc1-c1nc(CS(=O)(=O)CC(=O)NCc2ccco2)c(C)o1	-0.1%	-2.0%	12.0	-3.8	?	12.8%	.	.	.	.	.
CN(CCOc1ccccc1)CC(=O)Nc1ccc(Cl)cc1[N+](=O)[O-]	.	22.3µM*	-1.7	18.2	19.0%	4.0%	?	3.4%	1.7%	-1.5%	12.8%
O=[N+]([O-])c1cc(C(F)(F)F)cc([N+](=O)[O-])c1Sc1n[nH]c(C(F)(F)F)n1	-2.6%	17.7µM*	5.5	17.6	?	5.22µM*	?	-6.0%	-5.8%	9.6%	-13.5%
CCOC(=O)c1c(C)nc2ccccc2c1-c1ccccc1	-30.5%	14.2%	-3.5	-11.2	-19.0%	2.5%	.	.	.	.	.
Fc1ccc(-n2c(=S)[nH]c3cccnc32)cc1	-4.4%	17.8µM*	-2.0	-1.6	-12.9%	7.2%	27.5%	-14.8%	-1.6%	1.5%	16.1%
CCOC(=O)C1CCN(Cc2ccccn2)CC1	-1.5%	17.8µM*	-2.0	-0.9	10.4µM*	8.6%	?	-2.3%	-0.3%	11.0%	5.1%
C[C@H](NC(=O)c1cc2c(cn1)[nH]c1ccccc12)C(=O)O	1.6%	-18.6%	-3.3	-14.9	12.9%	?	-0.8%[38.3 µM]	-9.3%	-12.0%	-4.7%	-7.1%
CCCCNc1nc(C)nc2c1nc(-c1ccccc1)n2C1CCN(Cc2ccccc2)C1 (stereo unspecified)	.	0.5%	.	.	.	.	.	.	.	.	.
O=Nc1onc(-c2ccc([N+](=O)[O-])cc2)c1NO	.	14.1µM*	-0.9	-9.7	15.5%	-27.5%	?	1.3%	-14.5%	-3.7%	15.7%
CCCCN(C)CCC(=O)Nc1ccc2c(c1)CCC2	-3.0%	2.1%	-2.2	-15.9	-14.7%	?	.	.	.	.	.
CN1CCN(Cc2coc3c(Cl)cc(Cl)cc3c2=O)CC1	8.0%	12.6µM*	2.4	.	-9.2%	19.5%	-12.1%	-8.3%	2.4%	7.8%	-11.2%
CCC(C)c1ccc(NC(=O)CN(C)CC(=O)Nc2cccc(OC)c2)cc1 (stereo unspecified)	.	15.8µM*	13.4	21.2	?	11.7µM*	?	2.9%	-6.6%	-2.6%	-2.7%
CCn1c(=O)n(CC)c2cc(N3CCCC3)c(NC(=O)c3c(F)cccc3F)cc21	1.0%	-10.1%	-1.6	-4.8	?	?	.	.	.	.	.
SMILES	NS1 function inh	Giardia FBPA inh-1	CHX counter	Shiga toxin inh	Pf growth 96h	Pf growth 48h	Giardia growth	Mammal cell tox	Giardia FBPA inh-2	Rabbit aldolase	GAPDH counter
C=CCNC(=S)/C(=C(\[O-])c1ccc(Cl)cc1)[n+]1ccccc1	0.2%	12.6µM*	-1.2	-3.2	?	?	-21.1%	4.3%	-1.6%	6.9%	-1.8%
Cc1ccc(N(C)S(=O)(=O)c2cc3c(cc2C)NC(=O)CO3)cc1	-7.5%	8.3%	-0.6	-5.9	8.8%	-20.8%	.	.	.	.	.
Cc1nc2ccccc2c2oc(C(=O)NCCN3CCCCC3C)cc12 (stereo unspecified)	-21.8%	1.6%	1.7	-12.1	?	?	.	.	.	.	.
Cc1cc(C)c(OCC(=O)N(Cc2ccc(N(C)C)cc2)C2CCS(=O)(=O)C2)c(C)c1 (stereo unspecified)	0.4%	2.9%	2.5	-8.7	?	?	.	.	.	.	.
Cc1nc([N+](=O)[O-])c(N2CCOCC2)n1Cc1ccccc1	3.0%	19.7%	13.9	-0.4	-9.7%	15.5%	.	.	.	.	.
COc1ccc(-c2nnc(-c3ccc(OCC(C)C)cc3)o2)cc1	14.5%	.	19.0	-7.3	58.2%	47.5%	.	.	.	.	.
Cc1ccc(S(=O)(=O)N2CCN(C3CC4CCC3C4)CC2)cc1 (stereo unspecified)	-0.8%	14.1µM*	1.9	22.5	15.5%	5.6%	18.3%	-1.2%	3.1%	0.0%	13.6%
N#CC(=C=[N-])c1nc2ccccc2nc1-[n+]1cccc(NC(=O)c2cccs2)c1	-1.7%	-16.8%	-2.2	-23.2	-3.8%	-10.0%	.	.	.	.	.
C=CCn1c(O)c(/C=N/NC(=O)CCCC)c(=O)[nH]c1=S	.	7.06µM*	-1.8	-5.1	28.7%	20.2%	-11.7%[10.4 µM]	1.7%	3.5%	-9.9%	-1.7%

Assay outcomes from PubChem BioAssay.
